Laboratory results: PubChem BioAssay AID1851 (National Center for Advancing Translational Sciences (NCATS), 2009)
Among all 16,000 compounds or so, about 5,800 (36%) were called active. Not shown: some 23% with an inconclusive outcome. The list shows a part of the results. Values without a mark were called inactive. Calls follow the shape of the dose curve; as a rule, active = well fitted curve in the direction sought with a large enough effect; inconclusive = small, poorly fitted or top-dose-only effect, or effect the other way; inactive = no such curve, though single readings can be large or run the other way.
% is scaled to controls: 0 for no effect and ±100 for the full control effect.

These molecules were tested against Cytochrome P450 2C19 (Homo sapiens) (UniProt P33261) (assay: Cytochrome panel assay with activity outcomes). Conditions: recombinant CYP, pro-luciferin dealkylation, luminescence, p450-cyp2c19; series mostly up to 57.1 µM; activity, negative = inhibition: at the top concentration.
Sequence of Cytochrome P450 2C19 (Homo sapiens) (P33261 whole entry, looked up): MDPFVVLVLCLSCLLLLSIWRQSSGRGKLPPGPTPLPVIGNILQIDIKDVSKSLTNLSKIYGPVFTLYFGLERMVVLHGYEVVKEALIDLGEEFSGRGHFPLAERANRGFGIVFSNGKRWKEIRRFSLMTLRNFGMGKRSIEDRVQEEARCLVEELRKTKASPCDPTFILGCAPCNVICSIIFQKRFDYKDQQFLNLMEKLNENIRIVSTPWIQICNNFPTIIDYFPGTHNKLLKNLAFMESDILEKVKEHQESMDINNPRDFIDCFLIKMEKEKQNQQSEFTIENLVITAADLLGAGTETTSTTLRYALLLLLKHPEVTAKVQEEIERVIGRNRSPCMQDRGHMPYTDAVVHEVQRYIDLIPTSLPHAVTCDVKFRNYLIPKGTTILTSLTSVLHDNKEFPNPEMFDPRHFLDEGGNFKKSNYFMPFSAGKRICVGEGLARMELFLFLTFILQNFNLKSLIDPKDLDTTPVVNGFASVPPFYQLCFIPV
`O=C(O)c1ccc(Nc2ccnc3cc(Cl)ccc23)cc1O` showed an activity, negative = inhibition of -17.2% [at 11.4 µM].
`O=C(O)Cc1cc2ccccc2nc1C(=O)O` was tested, and the “activity, negative = inhibition” value was -42.8%.
For `CCNc1ncc2nc(-c3cn(C)c4ccccc34)c(=O)n(Cc3ccc(F)cc3)c2n1`, the “activity, negative = inhibition” value was -44.7%.
For `Cc1cc(N2CCOCC2)ncc1[N+](=O)[O-]`, the AC50 was 31.6 µM (active).
With `c1ccc(CSc2ncnc3c2sc2nc(N4CCOCC4)c4c(c23)CCCC4)cc1` the AC50 was 7.08 µM (active).
`Nc1nnc(C(c2ccccc2)c2ccccc2)s1` was tested, and the AC50 was 22.4 µM (active).
In the case of `CC(C)(C)C(=O)NC(=C(Cl)Cl)P(=O)(O)O`, the “activity, negative = inhibition” value is reported as -39.2%.
With `COc1ccc2cc(C)c3nnc(SCC(=O)Nc4nc(-c5ccccc5)cs4)n3c2c1` the AC50 was 5.01 µM (active).
In the case of `COc1ccc([N+](=O)[O-])cc1N(CC(O)CN(CC(C)C)CC(C)C)S(=O)(=O)c1ccccc1` (centres undefined), the AC50 is reported as 6.31 µM (active).
`Cc1ccc(NC(=O)N/C=C/c2ccc(Cl)cc2)cc1` was tested, and the AC50 was “inactive”.
With `O=C(NC12CC3CC(CC(C3)C1)C2)C12CC3CC(C1)CC(n1cnc(Cl)n1)(C3)C2` the AC50 was 8.91 µM (active).
`Cc1ccccc1-c1cncnc1NCc1cccnc1` was tested, and the AC50 was 0.398 µM (active).
With `O=C(O)CN1CCN(Cc2ccccc2)C1=O` the AC50 was 6.31 µM (active).
Work on `CNCCc1ccccn1` yielded an activity, negative = inhibition of 6.91% [at 25.6 µM].
For `CCSc1nc2c(c(=O)[nH]1)C(c1ccccn1)C1=C(CC(C)(C)CC1=O)N2` (centres undefined), the “activity, negative = inhibition” value was -2.31%.
With `O=c1[nH]c(=O)n(Cc2ccco2)c2c1C(C(F)(F)F)(C(F)(F)F)N=C(CCC1CCCCC1)N2` the “activity, negative = inhibition” value was -14.8%.
For `CCNc1ncc2nc(CCc3ccccc3)c(=O)n(CCOC)c2n1`, the AC50 was 10 µM (active).
With `COc1cccc(-c2cncnc2Nc2ccc(F)cc2)c1` the AC50 was 0.398 µM (active).
For `CCOc1ccc(-n2c(SCC(=O)Nc3ccc(OC)cc3OC)nc3c(c2=O)SCC3)cc1`, the AC50 was 5.01 µM (active).
`O=C1c2cccnc2C(O)N1C1CCCCC1` (centres undefined) was tested, and the “activity, negative = inhibition” value was -28.3%.
For `c1ccc(-c2ccc(N3CC4(CCNCC4)C3)cc2)cc1`, the “activity, negative = inhibition” value was -17.5%.
In the case of `Cc1ccc(C2/C(=C(/O)c3ccc(Cl)cc3)C(=O)C(=O)N2CC2CCCO2)o1` (centres undefined), the “activity, negative = inhibition” value is reported as -16.5%.
For `CCC(C)NS(=O)(=O)c1ccc(OCC(=O)NCC2CCCO2)cc1` (centres undefined), the “activity, negative = inhibition” value was -20.6%.
In the case of `CCN1C(=O)[C@H]2[C@H]3[C@H](O)[C@H](O)C/C(=N/O[C@@H]4O[C@H](COC(C)=O)[C@@H](OC(C)=O)[C@H](OC(C)=O)[C@H]4OC(C)=O)[C@@H]3CC[C@@H]2C1=O`, the activity, negative = inhibition is reported as 34.2% [at 11.4 µM].
With `COC(=O)c1ccc(NC(=O)c2ccccc2)o1` the “activity, negative = inhibition” value was -23.3%.
For `O=C(OCC#CCSc1nnc(-c2cccc3ccccc23)o1)c1ccco1`, the AC50 was 3.16 µM (active).
For `O=S(=O)(NCc1cc(-c2ccccc2)no1)c1ccc(Cl)cc1`, the AC50 was 0.708 µM (active).
`O=S(=O)(c1ccc(Cl)s1)N1CCc2ccccc2C1` was tested, and the AC50 was 0.708 µM (active).
With `O=C(CCN1C(=O)C2C3C=CC(C3)C2C1=O)NCCN1CCCc2ccccc21` (centres undefined) the AC50 was 28.2 µM (active).
In the case of `O=C1c2ccccc2C(Cc2ccncc2)(Cc2ccncc2)c2ccccc21`, the “activity, negative = inhibition” value is reported as -30.9%.
In the case of `Cc1c(-c2c(C#N)c(N)nc3c2CCCCCC3)cnn1C`, the AC50 is reported as 14.1 µM (active).
For `N#C/C(=C\c1cc(Cl)cc(Cl)c1O)C(=O)NC1CCCCC1`, the AC50 was 15.8 µM (active).
In the case of `Cn1cc([N+](=O)[O-])c(C(=O)Nc2cc(Oc3cccnc3)cc([N+](=O)[O-])c2)n1`, the AC50 is reported as 7.94 µM (active).
`CC(=O)[C@@H](C)CCO[C@@]1(C)OCC[C@@H]1C` showed an activity, negative = inhibition of -8.65% [at 11.4 µM].
In the case of `O=C(CSCc1ccccc1Cl)NNC(=S)Nc1ccccc1`, the AC50 is reported as 2.24 µM (active).
For `Cc1cc(C)c2c(=O)[nH]c(SCC(=O)N(C)C)nc2n1`, the “activity, negative = inhibition” value was -0.173%.
`c1cc(NNc2cccc(-c3nn[nH]n3)c2)cc(-c2nn[nH]n2)c1` gave an activity, negative = inhibition of 14.6% [at 11.4 µM].
With `CN(C)CCn1nnnc1SCC1=C(C(=O)O)N2C(=O)[C@@H](NC(=O)Cc3csc(N)n3)[C@@H]2SC1` the activity, negative = inhibition was 16.7% [at 25.6 µM].
`CS/C(N)=N/N=C/c1ccc([N+](=O)[O-])cc1` was tested, and the AC50 was 14.1 µM (active).
In the case of `N=c1n(CCN2CCOCC2)c2ccccc2n1CC(=O)c1ccc(Cl)c(Cl)c1`, the AC50 is reported as 6.31 µM (active).
`Cc1nc2cnc(N(C)C)nc2n(Cc2cccs2)c1=O` was tested, and the “activity, negative = inhibition” value was -27%.
For `Cc1ccccc1OCCNC(=S)Nc1ccccc1`, the AC50 was 0.794 µM (active).
For `O=C(CNCCO)N1CCc2ccccc21`, the AC50 was “inactive”.
For `Cc1noc(C)c1C(=O)N1CCC2(CCN(C(=O)Nc3ccccc3)CC2)CC1`, the “activity, negative = inhibition” value was -16.5%.
For `O=C(CC1C(=O)N(c2ccc(Cl)cc2)C(=S)N1CCc1ccncc1)Nc1ccc(F)cc1` (centres undefined), the AC50 was 0.02 µM (active).
With `CCCn1c(N)c(C(=O)CSc2nc(C)cs2)c(=O)n(C)c1=O` the AC50 was 10 µM (active).
`COc1ccc(CNC(=O)C2CC(c3ccc(OC)cc3)=NO2)cc1` (centres undefined) was tested, and the “activity, negative = inhibition” value was -2.25%.
With `COc1cc(-c2ccc(N=Nc3ccc4c(S(=O)(=O)O)cc(S(=O)(=O)O)c(N)c4c3O)c(OC)c2)ccc1N=Nc1ccc2c(S(=O)(=O)O)cc(S(=O)(=O)O)c(N)c2c1O` the AC50 was 3.98 µM (active).
`C=CCNc1nc(SCC=C)nc2ccsc12` was tested, and the AC50 was 8.91 µM (active).
